Sampled rows, rich in hits. Any-hit rate of the full collection: about 3.3%.
DRD3 agonist: agonists of human D3 dopamine receptor; hit rate 0.58% among 410,000; max activation, %; D3R DiscoveRx beta-arrestin cells, luminescence, 90 min; P35462; in the data active = max activation above about 30%
Target sequence (P35462 whole entry, looked up): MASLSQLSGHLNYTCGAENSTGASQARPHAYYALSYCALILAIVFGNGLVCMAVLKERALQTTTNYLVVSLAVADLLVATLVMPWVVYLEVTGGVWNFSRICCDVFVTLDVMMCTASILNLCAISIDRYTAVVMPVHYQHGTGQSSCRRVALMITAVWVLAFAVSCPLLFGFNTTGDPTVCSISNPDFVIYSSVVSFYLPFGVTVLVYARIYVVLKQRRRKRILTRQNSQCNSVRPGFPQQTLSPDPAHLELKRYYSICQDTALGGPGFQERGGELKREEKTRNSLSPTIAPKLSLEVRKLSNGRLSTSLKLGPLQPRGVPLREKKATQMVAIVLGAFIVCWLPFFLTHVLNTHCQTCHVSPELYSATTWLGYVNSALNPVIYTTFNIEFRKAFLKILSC
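Cells at 1500/well, incubated overnight, then treated with pinned compounds (dopamine as control) for 90 min at 37 degrees C. DiscoveRx reagent added for 30 - 60 minutes at room temperature; luminescence read.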
PI5P4Ka inh: inhibitors of human PI5P4K alpha; P48426; PI5P4Kalpha enzyme, ADP-Glo luminescence, 60 min; active compounds read low; max response, %; hit rate 1.2% among 330,000; AID 652105; active = max response of -50% or lower; inconclusive = between -30% and -50%; inactive = -30% or higher; also: value at the top dose of about 77 µM
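ADP-Glo luminescence end-point after a 60 min room-temperature kinase reaction. PI5P4Kalpha and substrate in HEPES pH 7.4 buffer with EGTA, 0.1% CHAPS and 5% DMSO; ATP at 5 microM final.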
D3 antag: antagonists of human D3 dopamine receptor. P35462. D3R cells, DiscoveRx beta-arrestin luminescence, antagonist mode; active compounds read low. max response, negative = inhibition, %. hit rate 2.5% among 360,000. AID 652054; in the data active = max response below about -50%; inconclusive = no clear call, values can overlap the other calls
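Cells plated overnight at 1500 cells/well, then exposed to library compounds with dopamine controls for 90 minutes at 37 degrees C. DiscoveRx reagent added for 30–60 minutes at room temperature; luminescence read, quantitative HTS format.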
LDHA block: blocks human lactate dehydrogenase A; P00338; purified LDHA, NADH/diaphorase-resazurin fluorescence; active compounds read low; activity change, % (values are at about 110 or 230 µM); hit rate 0.15% among 480,000; AID 1347041; in the data active = activity change below about -30%; inconclusive = mostly about -25% to -30%
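Resorufin fluorescence (ex540/em590), read at 0 and 20 min after diaphorase/resazurin addition, reports the NADH left after a 5 min room-temperature reaction of 2 nM human LDH5 with 0.06 mM NADH and 0.2 mM pyruvate.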
PI4K2A inh: blocks human PI4K2A kinase activity; Q9BTU6; purified PI4K2A, ADP-Glo luminescence, 1 h; active compounds read low; activity change, negative = inhibition, % at 76.9 µM; hit rate 0.13% among 420,000; AID 1346378; in the data active = activity change below about -50%; inconclusive = mostly about -30% to -49%
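ADP-Glo luminescence measured ADP generated by PI4K2A enzyme (4 ug/mL before mixing) with 1.2 mM PI substrate (pre-mix) and 300 microM ATP (pre-mix). Tris pH7.5 buffer with MgCl2, Triton X-100; 1 h reaction at ambient temperature.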
A number is an active result; - = inactive; ? = inconclusive; . = no result given.

SMILES	DRD3 agonist	PI5P4Ka inh	D3 antag	LDHA block	PI4K2A inh
Cn1c(=O)c2c(ncn2CC(=O)Nc2nc(-c3ccccc3Cl)cs2)n(C)c1=O	32	.	-	-	-
O=C(COc1ccc(-n2cnnn2)cc1)N1CCN(S(=O)(=O)c2ccc3c(c2)CCC3)CC1	.	.	.	-	.
CN(C)CCNc1ncnc2oc(-c3ccccc3)c(-c3ccccc3)c12	-	-	-61	-	-
CCN(CC)C(=O)c1[nH]cnc1C(=O)NCc1ccccc1	-	-	-54	-	-
Cc1nc(NCCCN2CCOCC2)c2cnn(-c3ccccc3)c2n1	-	-	-51.0	-	-
CCN1CCN(c2nc(-c3ccccc3)c3ccccc3n2)CC1	-	-	-82	-	-
CCSS(=O)(=O)c1cccc2cccnc12	-	-83.6	-	-	-
Cc1ccc(C2=NOC(C)(c3sc(-c4ccc(Cl)cc4)nc3C)C2)cc1 (stereo not given)	-	-	-	-	-
CCNC(=O)C(C)Sc1nc(-c2ccco2)nc2ccccc12 (stereo not given)	.	.	.	-	.
NNC(=O)c1cc2ccccc2cc1O	-	-52	-	-	-
CCOCCCNC(=O)c1ccc(CN2CCc3ccccc3C2)cc1	-	-	-92	-	-
CCOCCCNC(=O)C(c1ccc(Cl)cc1)N1CCC2(CC1)OCCO2 (stereo not given)	-	.	-54.9	-	-
CSc1ccc(CN2CCC2(C)C(=O)NC2CCN(Cc3ccccc3)CC2)cc1 (stereo not given)	-	-	-111	-	-
CCCCCCC1CC(CCc2nc(=S)[nH][nH]2)C(=O)O1 (stereo not given)	-	-	-	-	-
Oc1ccc(CNc2ccc(F)cc2F)c2cccnc12	.	.	.	-	.
COc1ccc(CNCC2CCCO2)cc1OCc1ccccc1 (stereo not given)	.	.	.	-	.
O=C(Nc1ccccc1C(F)(F)F)c1ccc(Cl)cc1	.	.	.	-	.
Cc1ccc2c(c1)C(O)(CC(=O)c1ccccc1F)C(=O)N2 (stereo not given)	.	.	.	-	.
COC(=O)[C@]1(Sc2ccc(C)cc2)CC(=O)N[C@@H]1c1ccco1	-	-	-69	-	-
CCCCN1CCc2c1nc1ccc(Br)cc1c2N	-	.	-84	-	-
O=C(N/N=C/c1ccc(-c2ccccc2Cl)o1)c1ccccc1	-	-	?	-	-
CC(C)CN=Cc1c(O)c([N+](=O)[O-])cc2oc3c(c12)CCCC3	-	?	-106	-	-
O=C(N/N=C/c1cc(Cl)cc([N+](=O)[O-])c1O)C1CC1	-	-	-56.6	-	-
CN(Cc1ccc(OC(F)F)cc1)C(=O)c1n[nH]c(=O)c2ccccc12	.	.	.	-	.
N#CC1(NC(=O)CSc2ncccn2)CCCC1	.	.	.	-	.
SMILES	DRD3 agonist	PI5P4Ka inh	D3 antag	LDHA block	PI4K2A inh
O=C(c1cnc2sccn2c1=O)N1CCCc2ccccc21	-	-	-52	-	-
CC1Nc2ncnc(N3CCN(c4ccccc4)CC3)c2N(Cc2ccc(Cl)cc2)C1=O (stereo not given)	-	-	-165.8	-	-
O=C(Nc1ccc(N2CCOCC2)c(Cl)c1)c1ccc(F)cc1	-	-	-	-	-
O=C(NNC(=O)c1sc2cccc(Cl)c2c1Cl)NC1CCCCC1	-	-	-74	-	-
O=C(NC1CC1)c1sc2ccccc2c1Cl	-	-	-	-	-
CCCc1nnc(SCC(=O)N2CCCCC2C)n1CC1CCCO1 (stereo not given)	-	-	-65	-	-
COc1ccc(-c2oc3ncnc(NCCCN(C)C)c3c2-c2ccc(OC)cc2)cc1	-	-	-104	-	-
O=[N+]([O-])c1ccc(S(=O)(=O)c2ccccc2)nc1	-	-	-151	-	-
COc1cc(OC)cc(-c2sc3ccc(OC)cc3c2C#CC2(N)CCCCC2)c1	36	-	-	-	-
Nc1ccc(O)c2c1C(=O)c1ccccc1C2=O	-	-97	-	-	-
O=C(Nc1ccc2nc(SCc3ccccc3)sc2c1)C1CCCCC1	.	.	.	-	.
COCCCNCCOc1ccccc1-c1ccccc1	-	-	-80.6	-	-
Nc1c(C=C2C=CC(=O)C=C2)c(=O)nc2snc(SCc3ccccc3)n12	-	-51	-	-	-
Cc1ccc(-n2cccn2)c(CN2CCCC(C(=O)c3ccc4c(c3)OCO4)C2)c1 (stereo not given)	-	-	-63.0	-	-
CCCCNC(=O)COC(=O)c1c2c(nc3ccccc13)/C(=C\c1cccs1)CC2	34	?	-	-	-
Cc1cccc(C)c1-n1nnnc1C(c1cc2ccccc2o1)N1CCN(C/C=C/c2ccccc2)CC1 (stereo not given)	-	-	-74	-	-
Cc1cn2c(N)c(/C=C3\C=Nc4ccccc43)c(=O)nc2s1	-	-	-	-	-
O=C1C2CC=CCC2C(=O)N1Cc1ccccc1 (stereo not given)	-	.	-	-	-
O=C(CN1CCN(c2nccs2)CC1)NCc1cccc(Cl)c1	.	.	.	-	.
CCO/C(C)=C1/SC(=S)NC1=O	-	-63	-	-	-
CSc1ccc(CN(C)CC(=O)Nc2c(F)cccc2F)cc1	-	-	-	-32.7	-
O=C1Cc2ccccc2C1=C1C=c2ccccc2=C1	.	.	.	-	.
CCOC(=O)c1nc2ccccc2nc1N1CCN(c2ccccc2F)CC1	.	.	.	-	.
COc1cc(OC)cc(-c2sc3ccc(OC)cc3c2C#CCO)c1	40	-	-	-	-
COc1ccccc1-c1coc2cc(OC(=O)c3ccccc3)ccc2c1=O	.	.	.	-	.
SMILES	DRD3 agonist	PI5P4Ka inh	D3 antag	LDHA block	PI4K2A inh
CCCC(c1nnnn1CCc1ccccc1)N1CCN(C(=O)c2ccco2)CC1 (stereo not given)	-	-	-51.0	-	-
CCN(CC)S(=O)(=O)c1cccc(-c2n[nH]c(=S)n2/N=C/c2ccc(Br)cc2)c1	-	-	-54.4	-	-
Cc1ccc(-n2cccc2/C=C2/C(=N)N3C(=NC2=O)SN=C3S(C)(=O)=O)cc1Cl	-	-74.2	-	-	-
COCCNC(=O)C(C)OC(=O)C1=Cc2ccccc2OC1 (stereo not given)	-	-	-	-	-
Cc1cccc2cc(C#N)c(N3CCN(C)CC3)nc12	-	-	-71.8	-	-
O=C(CCc1nc2ccccc2s1)NC1CCCCC1	.	.	.	-	.
COC(=O)c1c(-c2ccc(OC)cc2)sc2ccc(-c3ccc4c(c3)OCO4)cc12	-	-	-	-	-
Cc1cccc(C)c1-n1nnnc1C(c1ccnc2ccccc12)N1CCN(CC(=O)NC(C)C)CC1 (stereo not given)	-	-	-	-	-
COc1ccc(Cc2n[nH]c(=S)o2)cc1	-	-	-	-	-
O=C(NCC1COCCO1)c1ccc(OC2CCN(CCc3ccccc3)CC2)cc1 (stereo not given)	-	-	-	-	-

Assay outcomes (PubChem BioAssay)
